“And” between values parts separate entries of the source, which are not always exact repeats. Equal values may be shown once. Records with an inconclusive call do not appear. A structure can be active in one record and inactive in another. The source made the active and inactive calls. The call rests on the fitted dose curve; in most records, active means well fitted curve in the direction sought with a large enough effect; inconclusive means small, poorly fitted or top-dose-only effect, or another doubt; inactive means no such curve, though single readings can be large; an effect the other way counts as inactive or inconclusive.

Assay [1] can be described thus: P-glycoprotein substrates identified in KB-8-5-11 adenocarcinoma cell line, qHTS therapeutic library screen (AID 1346987). Further: nearly all actives have a fitted effect of over 65% in size. The gist of the method: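 KB-8-5-11, a colchicine-selected P-gp-overexpressing KB-3-1 subline, was grown without colchicine for the assay. Cells were seeded at 500 cells/well, dosed in concentration-response and incubated 72 h at 37 degree C, 5% CO2. Viability was read by CellTiter-Glo luminescence.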
On the technique in general: In qHTS, concentration-response curves come from the screen itself.

A short description of assay [2]: NS1 protein of Zika virus - qHTS assay to identify small molecule inhibitors in human HEK 293 cells (AID 1347053). Further: nearly all actives have a fitted effect of over 55% in size. The gist of the method:
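HEK 293 cells pretreated with compound for 1 h, then infected with ZIKV MR766 (MOI 0.5) for 24 h at 37 C. NS1 detected by TR-FRET with two anti-NS1 antibodies; normalized to uninfected (0%) and infected (100%) wells.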
Potency means the concentration at half of the fitted maximal effect.

As to `Cc1cnc(Nc2cccc(CN3CCOCC3)c2)nc1Nc1cccc(S(=O)(=O)NC(C)(C)C)c1`, the Potency entry in assay [1] was “inactive and 4.11 µM (active)”. Moreover, in assay [2], the Potency entry is “inactive”.

With `CC[C@H](C)C(=O)O[C@H]1C[C@H](O)C=C2C=C[C@H](C)[C@H](CC[C@@H](O)C[C@@H](O)CC(=O)O)[C@H]21`, the Potency entry in assay [1] and in assay [2] was “inactive” in each case.

Turning to `CC1(C)OC2CC3C4CC(F)C5=CC(=O)C=CC5(C)C4C(O)CC3(C)[C@]2(C(=O)CO)O1` (some centres undefined), the Potency result in assay [1] and in assay [2] was “inactive” each time.

For `C[C@@H](O)[C@H]1C(=O)N2C(C(=O)OCOC(=O)C(C)(C)C)=C(SC3CN(C4=NCCS4)C3)[C@H](C)[C@H]12`, the Potency result in assay [1] and in assay [2] was “inactive” throughout.

Consider `COc1ccc(-c2nc3ccc(C4=NNC(=O)CC4C)cc3[nH]2)cc1` (centres undefined), for which the Potency entry in assay [1] and in assay [2] was “inactive” each time.

`CC1CCN(c2cc(N3CCN(C)CC3)ccc2NC(=O)c2cc(C#N)c[nH]2)CC1`: the Potency result in assay [1] and in assay [2] was “inactive” in each case.

`OC1CCC(Nc2ncc3nc(Nc4c(F)cc(F)cc4F)n([C@@H]4CCOC4)c3n2)CC1` (some centres undefined): the Potency result in assay [1] and in assay [2] was “inactive” in each case.

For `COc1ccc(-c2oc3c(CC=C(C)C)c(O)cc(O)c3c(=O)c2O)cc1`, the Potency result in assay [1] and in assay [2] was “inactive” in each case.

Consider `NCC1CCC(C(=O)O)CC1` (centres undefined), for which the Potency result in assay [1] and in assay [2] was “inactive” in each case.

As to `Cc1ccc(C(=O)N(CCCN)[C@@H](c2oc3cc(Cl)ccc3c(=O)c2Cc2ccccc2)C(C)C)cc1`, the Potency in assay [1] was 83.3 nM (active); in assay [2], 10.5 µM (active).

Turning to `CC(C)c1onc(-c2c(Cl)cccc2Cl)c1COc1ccc(C=Cc2cccc(C(=O)O)c2)c(Cl)c1`, the Potency entry in assay [1] and in assay [2] was “inactive” throughout.

Turning to `CN(C)CCOc1ccc(C(=C(CCCl)c2ccccc2)c2ccccc2)cc1`, the Potency result in assay [1] and in assay [2] was “inactive” throughout.

These data come from PubChem BioAssay (NCATS).
